In ChEMBL document CHEMBL1157539, “Thousands of chemical starting points for antimalarial lead identification” (Nature, 2010):

Experiments:
Assay type in all cases: functional
Plasmodium falciparum [1] = test: GSK_TCMDC: Inhibition of Plasmodium falciparum 3D7 in whole red blood cells, using parasite LDH activity as an index of growth. Test compounds present at 2uM
Plasmodium falciparum [2] = test: GSK_TCMDC: Inhibition of Plasmodium falciparum Dd2 in whole red blood cells, using parasite LDH activity as an index of growth. Test compounds present at 2uM
HepG2 = test: GSK_TCMDC: Percent inhibition of human HepG2 cell line. Test compounds present at 10uM.

Row | Structure (SMILES) | Inhibition (Plasmodium falciparum [1]) | Inhibition (Plasmodium falciparum [2]) | Inhibition (HepG2)
1 | COC(=O)c1ccc(OCC(O)CO)cc1O (stereo not drawn) | 100% | 23% | 4%
2 | O=C(NCCNc1ccnc(Nc2ccc(F)cc2)n1)Nc1ccccc1F | 93% | 4% | 22%
3 | CN(C)CCOc1ccc2c(c1)CN(C)CC2c1ccccc1.Cl (stereo not drawn) | 91% | 0% | 15%
4 | Cc1cccc2nc(-c3ccc(-c4ccc(CNCc5cccc(N)c5)cc4)s3)[nH]c12.O=C(O)C(F)(F)F | 100% | 78% | 10%
5 | COC(=O)[C@@H](NC(=O)[C@H](Cc1ccc(OC)c(OC)c1)Nc1ccc(C#N)c2ccccc12)c1ccc(O)cc1.O=C(O)C(F)(F)F | 100% | 100% | 6%
6 | Cc1cccc(C(=O)NC(NC(=S)Nc2cc(Cl)ccc2Cl)C(Cl)(Cl)Cl)c1 (stereo not drawn) | 94% | 61% | 0%
7 | Cc1ccccc1NC(=O)C1CSCN1C(=O)OCc1ccccc1 (stereo not drawn) | 91% | 0% | 8%
8 | CCN1CCN(CCCNc2ccnc3cc(Cl)ccc23)CC1.Cl | 100% | 77% | 7%
9 | CC(=O)c1ccc(NC(=O)Nc2ccc(N(C)c3ccnc(NC4CC4)n3)cc2)cc1 | 100% | 60% | 59%
10 | Cc1cc(-c2ccc(CNC3Cc4ccccc4C3)cc2)ccc1S(=O)(=O)NCCN1CCCC1.O=C(O)C(F)(F)F | 100% | 73% | 99%
11 | CC(C)COc1ccc(Cl)cc1Cc1ccc(-c2nc3ccc(F)c(F)c3[nH]2)o1 | 94% | 85% | 26%
